Test results published in publication PMC5700166.
Positions count from the first letter of the chain named.

What was measured:
Assay in all cases: protein-binding microarray (PBM); PBM: ~300 nM protein, 6 mM HEPES pH 7.8, 80 mM KCl, 0.5 mM EDTA, 0.5 mM EGTA, 6% glycerol, 35 ng/ul poly-dIdC, 1% milk, 1 h, room temperature; Ap Aiptasia and Nv Nematostella (sea anemones) / Co Capsaspora / Aq Amphimedon (sponge) / Dm Drosophila / Hu human; RHD is the Rel homology domain; high values mean tight binding
Settings in all cases: dsDNA, one strand shown
[1] = target: T1, GST-Ap-NF-kB RHD (Exaiptasia pallida (Aiptasia), UniProt A0A913YAJ5 2-422)
T1 sequence: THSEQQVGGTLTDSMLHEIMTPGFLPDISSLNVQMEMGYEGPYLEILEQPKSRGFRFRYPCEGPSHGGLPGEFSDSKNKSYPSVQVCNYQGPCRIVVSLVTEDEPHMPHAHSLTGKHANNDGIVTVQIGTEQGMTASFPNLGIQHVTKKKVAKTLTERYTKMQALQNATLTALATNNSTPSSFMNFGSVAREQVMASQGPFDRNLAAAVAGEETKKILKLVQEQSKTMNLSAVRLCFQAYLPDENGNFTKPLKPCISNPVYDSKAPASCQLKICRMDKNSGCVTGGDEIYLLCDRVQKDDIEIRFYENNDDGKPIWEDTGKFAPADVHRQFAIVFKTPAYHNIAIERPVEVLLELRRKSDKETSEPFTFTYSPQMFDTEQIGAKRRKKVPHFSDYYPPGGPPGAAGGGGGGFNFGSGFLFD

[2] = target: T2, GST-Nv-NF-kB (Cys allele) (Nematostella vectensis, UniProt E5G601 2-411)
T2 sequence: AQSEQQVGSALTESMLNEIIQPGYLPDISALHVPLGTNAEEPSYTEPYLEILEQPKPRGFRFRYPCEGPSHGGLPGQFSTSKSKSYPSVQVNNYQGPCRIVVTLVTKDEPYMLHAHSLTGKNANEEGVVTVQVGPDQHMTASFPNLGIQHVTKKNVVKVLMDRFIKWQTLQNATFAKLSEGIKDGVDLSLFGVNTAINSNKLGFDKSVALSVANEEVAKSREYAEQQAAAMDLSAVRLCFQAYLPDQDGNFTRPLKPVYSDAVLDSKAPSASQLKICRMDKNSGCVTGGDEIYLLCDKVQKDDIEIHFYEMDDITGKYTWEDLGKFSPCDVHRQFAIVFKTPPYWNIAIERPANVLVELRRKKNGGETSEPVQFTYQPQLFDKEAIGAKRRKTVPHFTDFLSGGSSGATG

[3] = target: T3, GST-Nv-NF-kB (Ser allele) (Nematostella vectensis, UniProt A7UNT2 2-411)
T3 sequence: T2 sequence with Q21R, C66S, S207N, E215Q, V217A, E225K, A268E, D399E

[4] = target: T4, GST-Co-NF-kB (Capsaspora owczarzaki, UniProt F1ARL5 200-546)
T4 sequence: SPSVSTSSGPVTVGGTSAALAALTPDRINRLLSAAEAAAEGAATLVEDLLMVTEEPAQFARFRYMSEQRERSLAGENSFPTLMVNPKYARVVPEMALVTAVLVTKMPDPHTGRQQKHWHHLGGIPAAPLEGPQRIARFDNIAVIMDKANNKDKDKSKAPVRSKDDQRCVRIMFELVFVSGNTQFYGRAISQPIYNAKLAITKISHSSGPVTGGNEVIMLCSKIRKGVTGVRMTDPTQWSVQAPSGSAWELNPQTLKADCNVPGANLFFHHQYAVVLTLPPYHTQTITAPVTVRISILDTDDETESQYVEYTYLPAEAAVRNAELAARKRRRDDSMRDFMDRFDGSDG

[5] = target: T5, GST-Dm-Relish (Drosophila melanogaster, UniProt Q94527 99-473)
T5 sequence: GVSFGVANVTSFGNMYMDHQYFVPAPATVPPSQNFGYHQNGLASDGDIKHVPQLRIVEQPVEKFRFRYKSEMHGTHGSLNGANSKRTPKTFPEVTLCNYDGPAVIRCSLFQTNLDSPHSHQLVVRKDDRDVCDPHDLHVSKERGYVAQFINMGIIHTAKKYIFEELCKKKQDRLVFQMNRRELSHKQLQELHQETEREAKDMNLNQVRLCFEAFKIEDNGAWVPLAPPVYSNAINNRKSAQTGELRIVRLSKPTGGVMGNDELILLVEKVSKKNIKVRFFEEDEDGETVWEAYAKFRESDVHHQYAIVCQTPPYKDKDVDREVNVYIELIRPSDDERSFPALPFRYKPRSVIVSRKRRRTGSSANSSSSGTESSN

[6] = target: T6, GST-Aq-NF-kB (Amphimedon queenslandica, UniProt A9Y5G7 2-389)
T6 sequence: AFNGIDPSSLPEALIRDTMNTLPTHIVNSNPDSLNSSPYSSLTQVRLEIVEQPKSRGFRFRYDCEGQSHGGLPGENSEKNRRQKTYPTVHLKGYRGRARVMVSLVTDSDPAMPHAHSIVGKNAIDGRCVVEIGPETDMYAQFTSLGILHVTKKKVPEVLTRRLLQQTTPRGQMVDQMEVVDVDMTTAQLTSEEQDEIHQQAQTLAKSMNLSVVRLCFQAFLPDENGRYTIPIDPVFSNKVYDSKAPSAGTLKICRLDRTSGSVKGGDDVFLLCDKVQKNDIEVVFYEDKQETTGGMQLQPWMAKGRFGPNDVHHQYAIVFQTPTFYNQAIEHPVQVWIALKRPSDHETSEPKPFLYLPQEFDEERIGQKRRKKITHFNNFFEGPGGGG

[7] = target: GST-Hu-p50 (Homo sapiens, UniProt P19838 7-356)
Sequence of GST-Hu-p50 (P19838 7-356): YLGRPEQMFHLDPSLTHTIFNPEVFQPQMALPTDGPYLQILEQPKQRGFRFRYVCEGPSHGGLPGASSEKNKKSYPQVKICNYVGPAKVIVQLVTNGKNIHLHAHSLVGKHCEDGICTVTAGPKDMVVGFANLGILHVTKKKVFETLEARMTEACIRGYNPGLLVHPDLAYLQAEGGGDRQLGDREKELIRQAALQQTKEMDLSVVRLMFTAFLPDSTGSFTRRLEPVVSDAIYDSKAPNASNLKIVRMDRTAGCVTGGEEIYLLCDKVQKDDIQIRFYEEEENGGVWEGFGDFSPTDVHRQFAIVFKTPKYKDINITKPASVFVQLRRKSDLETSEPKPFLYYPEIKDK

CCGATTAACATCACGGGGTTTCCTGATGTTAATCGGGTCTTGATTCGCTTGACGCTGCTG
binding signal [1]: 6.06 z-score
binding signal [2]: 4.79 z-score
binding signal [3]: 2.69 z-score
binding signal [4]: 2.61 z-score
binding signal [5]: 7.75 z-score
binding signal [6]: 5.93 z-score
binding signal [7]: 4.42 z-score

CCGATTAACATCAGGGGACATTATGATGTTAATCGGGTCTTGATTCGCTTGACGCTGCTG
binding signal [1]: 5.74 z-score
binding signal [2]: 5.19 z-score
binding signal [3]: 5.89 z-score
binding signal [4]: 4.2 z-score
binding signal [5]: 3.51 z-score
binding signal [6]: 4.62 z-score
binding signal [7]: 4.63 z-score

CCGATTAACATCAAAATTCCCCGTGATGTTAATCGGGTCTTGATTCGCTTGACGCTGCTG
binding signal [1]: 9.41 z-score
binding signal [2]: 11.3 z-score
binding signal [3]: 11.6 z-score
binding signal [4]: 10.6 z-score
binding signal [5]: 8.96 z-score
binding signal [6]: 8.42 z-score
binding signal [7]: 7.28 z-score

CCGATTAACATCAGGGGATTCGATGATGTTAATCGGGTCTTGATTCGCTTGACGCTGCTG
binding signal [1]: 5.58 z-score
binding signal [2]: 5.21 z-score
binding signal [3]: 7.7 z-score
binding signal [4]: 2.24 z-score
binding signal [5]: 3.8 z-score
binding signal [6]: 3.6 z-score
binding signal [7]: 5.33 z-score

CCGATTAACATCAAGGGGGAGATTGATGTTAATCGGGTCTTGATTCGCTTGACGCTGCTG
binding signal [1]: 6.99 z-score
binding signal [2]: 6.09 z-score
binding signal [3]: 7.57 z-score
binding signal [4]: 7.21 z-score
binding signal [5]: 3.01 z-score
binding signal [6]: 5.27 z-score
binding signal [7]: 7.18 z-score

CCGATTAACATCACATTTTTCCCTGATGTTAATCGGGTCTTGATTCGCTTGACGCTGCTG
binding signal [1]: 3.43 z-score
binding signal [2]: 5.03 z-score
binding signal [3]: 7.3 z-score
binding signal [4]: 5.64 z-score
binding signal [5]: 2.56 z-score
binding signal [6]: 4.26 z-score
binding signal [7]: 3.84 z-score

CCGATTAACATCAAGAAAACCCCTGATGTTAATCGGGTCTTGATTCGCTTGACGCTGCTG
binding signal [1]: 6.98 z-score
binding signal [2]: 7.2 z-score
binding signal [3]: 6.87 z-score
binding signal [4]: 2.44 z-score
binding signal [5]: 7.76 z-score
binding signal [6]: 6.52 z-score
binding signal [7]: 6.8 z-score

CCGATTAACATCAGGACTCCCCATGATGTTAATCGGGTCTTGATTCGCTTGACGCTGCTG
binding signal [1]: 5.91 z-score
binding signal [2]: 3.31 z-score
binding signal [3]: 3.6 z-score
binding signal [4]: 3.44 z-score
binding signal [5]: 6.5 z-score
binding signal [6]: 4.12 z-score
binding signal [7]: 2.97 z-score

CCGATTAACATCAGGGGAAAATATGATGTTAATCGGGTCTTGATTCGCTTGACGCTGCTG
binding signal [1]: 6.98 z-score
binding signal [2]: 8.57 z-score
binding signal [3]: 11.7 z-score
binding signal [4]: 10.2 z-score
binding signal [5]: 4.1 z-score
binding signal [6]: 6.25 z-score
binding signal [7]: 6.72 z-score

CCGATTAACATCAGGCTTTCCCCTGATGTTAATCGGGTCTTGATTCGCTTGACGCTGCTG
binding signal [1]: 6.49 z-score
binding signal [2]: 7.29 z-score
binding signal [3]: 7.71 z-score
binding signal [4]: 4.87 z-score
binding signal [5]: 7.38 z-score
binding signal [6]: 7.22 z-score
binding signal [7]: 4.79 z-score

CCGATTAACATCACGGATTCCCCTGATGTTAATCGGGTCTTGATTCGCTTGACGCTGCTG
binding signal [1]: 8.74 z-score
binding signal [2]: 9.07 z-score
binding signal [3]: 9.24 z-score
binding signal [4]: 6.61 z-score
binding signal [5]: 8.89 z-score
binding signal [6]: 6.68 z-score
binding signal [7]: 6.26 z-score

CCGATTAACATCACGGGAAATTCTGATGTTAATCGGGTCTTGATTCGCTTGACGCTGCTG
binding signal [1]: 5.1 z-score
binding signal [2]: 6.52 z-score
binding signal [3]: 5.98 z-score
binding signal [4]: 5.06 z-score
binding signal [5]: 3.57 z-score
binding signal [6]: 6.47 z-score
binding signal [7]: 4.83 z-score

CCGATTAACATCACGGAAATCCCTGATGTTAATCGGGTCTTGATTCGCTTGACGCTGCTG
binding signal [1]: 4.3 z-score
binding signal [2]: 3.8 z-score
binding signal [3]: 2.78 z-score
binding signal [4]: 1.09 z-score
binding signal [5]: 6.96 z-score
binding signal [6]: 6.11 z-score
binding signal [7]: 3.58 z-score
